In all, about 2,300 compounds went through this assay and about 1,500 (65%) were called active. The set was probably picked from earlier hits. The list shows a part of the results. Measured potencies and affinities stand elsewhere. Unmarked numbers belong to inactive results. The rule behind the calls is not given here.
Test: replicating M. tuberculosis growth inhibition, dose response, non-replicating M. tuberculosis project, H37Rv (AID 492952);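 note: Mycobacterium tuberculosis grown in culture; growth inhibition read after a week of incubation; 0% = bacteria alone untreated and 100% = bacteria with high antibiotic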
Conditions: series mostly up to 50 µM; inhibition: at the top concentration

Row | Structure (SMILES) | inhibition [%]
1 | CCOc1ccc(NC(=O)c2nnn(CC(=O)Nc3ccccc3OC)c2N)cc1 | 2.2
2 | COc1cccc(NC(=O)c2ccc(C(=O)c3ccccc3)o2)c1 | -2.29
3 | COc1ccc(NC(=O)c2nc3ccccc3s2)cc1 | -0.19
4 | O=S(=O)(c1ccc(OCC2CO2)cc1)c1ccc(OCC2CO2)cc1 (stereo not given) | -2.76
5 | COC(=O)COc1ccc(S(=O)(=O)N2CCN(c3ccccc3F)CC2)cc1 | 4.73
6 | Cc1ccc(CC(=O)N2CCN(c3ccc([N+](=O)[O-])cc3)CC2)cc1 | -1.43
7 | O=C(Nc1ccc(N2CCN(C(=O)c3ccco3)CC2)c(Cl)c1)c1cccs1 | 0.19
8 | O=C(c1cccs1)N1CCN(c2ccc(Cl)cc2)CC1 | 1.37
9 | O=C(NNC(=O)c1cccs1)c1ccc(Br)o1 | -8.17
10 | Cc1nc2ccc(OC(=O)c3ccccc3)cc2s1 | 29.8
11 | Cc1ccc(-c2nnc(-c3ccccc3)o2)cc1 | 3.49
12 | O=C(COC(=O)CCC(=O)c1ccc(F)cc1)Nc1ccc(F)cc1F | -1.72
13 | O=C(NNC(=O)c1ncc(Cl)c(Cl)c1Cl)c1ccc(F)cc1 | 5.84
14 | O=C1c2ccccc2CC1Sc1nnc(-c2ccncc2)o1 (stereo not given) | 11.4
15 | CCOc1ccccc1NC(=O)COn1nnc2ccc(Cl)cc21 | -4.11
16 | O=C(Nc1ccc(Cl)cc1Cl)c1cccc(N2C(=O)C=CC2=O)c1 | 14.2
17 | C/C(=N\NC(=O)c1cccc(Cl)c1)C1C(=O)c2ccccc2C1=O | 0.13
18 | O=S(=O)(CCN1CCN(c2ccccn2)CC1)c1ccc(Cl)cc1Cl | 2.07
19 | CC(=O)c1ccc(-c2nnc(CCC(=O)N(C)Cc3cccc4cnccc34)o2)s1 | -1.47
20 | O=C(COc1cccc2ccccc12)Nc1ccc(Cl)cc1C(=O)O | 5.34

Row | Structure (SMILES) | inhibition [%]
21 | CCOC(=O)c1csc(COc2ccccc2Cl)n1 | -1.18
22 | CCOc1cccc2cc(C(=O)NC(C)c3ccccc3)c(=N)oc12 (stereo not given) | 3.19
23 | N=c1oc2ccc(Cl)cc2cc1C(=O)NC1CCCCCC1 | 2.7
24 | O=C(Nc1nccs1)c1ccc(COc2ccc(Cl)cc2)o1 | -1.74
25 | CCOC(=O)NC(=O)COC(=O)CCCSc1nc2ccccc2s1 | 6.54
26 | CCOC(=O)C(=O)Cc1nc2ccccc2s1 | 2.3
27 | CCNC(=O)NC(=O)C(C)OC(=O)CCCSc1nc2ccccc2s1 (stereo not given) | 3.89
28 | CC(C)CNc1nc(=S)nc(N(C)C)[nH]1 | 1.1
29 | COc1ccc(S(=O)(=O)NCc2ccc3c(c2)cc(C)n3C)cc1 | 7.34
30 | CC(NC(=O)OCc1ccccc1)c1ccccc1 (stereo not given) | -0.48
31 | CCOC(=O)c1c(-c2ccccc2)csc1NC(=O)CCN1CCOCC1 | 2.4
32 | COc1ccc2cc(C(=O)NCc3ccccc3CN3CCCC3)ccc2c1 | 29.6
33 | CCCCn1nnc(NC(=O)COc2ccc(Cl)c(C)c2)n1 | 12.5
34 | O=c1c2c([N+](=O)[O-])cc([N+](=O)[O-])cc2nc2ccccn12 | 17.1
35 | COc1cc(Cl)cc(/C=N/NC(N)=O)c1O | 2.23
36 | CCSc1nc(O)c(C2OC(=O)c3c2ccc(OC)c3OC)c(=O)n1-c1ccccc1 (stereo not given) | -2.58
37 | NCCNc1ccc([N+](=O)[O-])c2cccnc12 | 6.01
38 | C/C(=N\NC(=O)c1ccco1)c1cc(Cl)sc1Cl | 2.82
39 | C/C(=N/NC(=O)c1ccco1)c1ccc(Br)s1 | -2.18
40 | Cc1cccnc1NC(=O)COc1ccc2oc3c(c2c1)CCCC3 | 2.59

Row | Structure (SMILES) | inhibition [%]
41 | CCOC(=O)N1CCN(c2cc(C)c([N+](=O)[O-])cc2F)CC1 | 0.99
42 | Cc1ccc(NC(=O)c2noc(C(C)C)c2[N+](=O)[O-])cc1 | 5.61
43 | Cc1ccnc(-n2sc3ccccc3c2=O)n1 | -1.3
44 | O=c1ccn(-c2ccccc2)[nH]1 | 4.15
45 | COc1ccc(OCc2n[nH]c(=S)o2)cc1 | -6.5
46 | O=c1oc(-c2ccccc2[N+](=O)[O-])nc2ccccc12 | 5.42
47 | C=CC(=O)Oc1ccc(N2Cc3ccccc3C2=O)cc1 | -13.4
48 | CN1CCN(Cc2cc(C(C)(C)C)c(O)c(C(C)(C)C)c2)CC1 | 0.19
49 | CCCn1c(O)c(N=NC(=O)c2ccco2)c2ccccc21 | -4.81
50 | CCCN1C(=O)SC(CC(=O)Nc2ccccc2)C1=O (stereo not given) | -14.1
51 | CCCCn1c(N)c(-c2nc3ccccc3o2)c2c([N+](=O)[O-])nn(CC)c(=O)c21 | -4.02
52 | C/C(=N\NC(=O)c1ccccc1)c1nc2ccccc2n1C | 5.23
53 | Cc1cc(C)c(OCC(=O)Nc2nnc(-c3ccco3)o2)c(C)c1 | 28.4
54 | Cc1cccc(CSc2nnc(-c3ccco3)o2)c1 | 9.12
55 | CC1=CN2C(=N)/C(=C/c3ccc([N+](=O)[O-])o3)C(=O)N=C2S1 | 3.33
56 | CN(/N=C/c1ccc([N+](=O)[O-])o1)c1ccccc1 | 6.49
57 | Cc1cc(C)n(-c2ccc(C(=O)OCC(=O)Nc3cc(Cl)ccc3[N+](=O)[O-])cc2)n1 | 0.57
58 | COC(=O)C1=C(C)N(CC2CC2)C(=NCc2cccc(Cl)c2)N[C@H]1c1ccccc1 | 16.6
59 | CCCC(C)C(=O)Nc1ccc(Cl)cn1 (stereo not given) | 1.28
60 | CC(C(=O)OCC(=O)c1ccccc1)N1C(=O)C2C3CCC(C3)C2C1=O (stereo not given) | -2.54

From PubChem BioAssay AID492952 (Southern Research Specialized Biocontainment Screening …, 2010)
